# The source made the active and inactive calls. Unless noted, how the calls were made is not given here.
# Key:
# [1] = system: Wnt5a (protein binding on small-molecule microarray); assay: Wnt5a binders on small-molecule microarray, primary screen, biophysical, 635/667 nm fluorescence (AID 1142); details: 635 nm fluorescence, higher = more signal;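 further: fluorescence read at 667 nm with signal to noise per printed feature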
# [2] = cell viability in Huh7 cells, primary screen, cytotoxicity control for HCV replication inhibitor project, CellTiter-Glo luminescence, basal, 48 h (AID 1143); details: Huh7 HCV replicon, higher = more signal, called active from +8 up or from −8 down;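 further: Huh7 hepatoma cells carrying a hepatitis C replication reporter with no stimulus; test concentration not given here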
# [3] = P. aeruginosa biofilm formation inhibitors, primary screen, PAO1 strain, BacTiter-Glo luminescence, LB-PBS (AID 1144); details: 12 h, higher = more signal
# [4] = CREB reporter modulators without forskolin, primary screen, cell-based, PC12, CRE-LacZ reporter, unstimulated (AID 1145); details: no forskolin, luminescence, 4.5 h, higher = more signal, called active from +8 up or from −8 down
# [5] = CREB reporter modulators under forskolin, primary screen, cell-based, PC12, CRE-LacZ reporter, forskolin-stimulated (AID 1146); details: luminescence, 4.5 h, higher = more signal, called active from +8 up or from −8 down;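 further: PC12 cells with 6xCRE LacZ reporter stimulated by forskolin 10 µM; beta-galactosidase reporter signal reflecting CREB driven transcription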
# [6] = target: Streptavidin (Streptomyces avidinii) (UniProt P22629); assay: streptavidin binders on small-molecule microarray, primary screen, artefact control for SMM compound annotation, biophysical, 635/667 nm fluorescence (AID 1147); details: streptavidin binding, higher = more signal;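 further: signal reflects streptavidin binding to arrayed compounds as a control protein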
# [7] = small-molecule binders of probe aInhba, primary screen, biochemical, small-molecule microarray, 635/667 nm fluorescence (AID 1148); details: higher = more signal;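 further: score merges 667nm spot fluorescence with signal-to-noise for antibody binding to printed compounds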
# Torsin-1A (Homo sapiens) [8] = target: Torsin-1A (Homo sapiens) (UniProt O14656); assay: torsin A binders from cell lysate, primary screen, small-molecule microarray, wild-type, 635/667 nm (AID 1149); details: COS7 hTOR1A-WT lysate, 635 nm fluorescence, higher = more signal
# Torsin-1A (Homo sapiens) [9] = target: Torsin-1A (Homo sapiens) (UniProt O14656); assay: small-molecule binders of mutant TOR1A in lysate, primary screen, cell lysate, small-molecule microarray, COS7 lysate, 635/667 nm fluorescence (AID 1150); details: COS7 hTOR1A mutant lysate, 635 nm fluorescence, higher = more signal;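 further: score pools 667 nm emission and signal to noise measuring lysate protein binding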
# [10] = system: Sonic hedgehog protein (Shh); assay: small-molecule binders of Shh protein, primary screen, biochemical, small-molecule microarray, 635/667 nm fluorescence (AID 1151); details: small-molecule microarray binding, 635 nm fluorescence; higher = more signal;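 further: Shh protein binding to compounds spotted on small-molecule microarray slides; score combines spot fluorescence intensity with signal-to-noise across triplicate slides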
# [11] = E. coli DRC41 culture turbidity changes, primary screen, E. coli filamentation inducer project, strain DRC41, OD650, 48 h (AID 1152);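 further: E. coli MC1000 strain DRC41 lacking acrAB efflux pump and sulA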; details: E. coli DRC41 (acrAB sulA), higher = more signal, called active from +8 up or from −8 down
# [12] = small-molecule binders of probe aLefty1, primary screen, biochemical, small-molecule microarray, 635/667 nm fluorescence (AID 1153); details: higher = more signal;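 further: score merges spot fluorescence with signal-to-noise ratio from the scanned slide images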
# [13] = PSAC antagonists in infected red cells, primary screen, cell-based, P. falciparum Indochina, OD700, 1 h (AID 1154); details: P. falciparum Indochina infected RBC osmotic lysis, higher = more signal, called active from +8 up or from −8 down
# [14] = PSAC antagonists in infected red cells, primary screen, cell-based, P. falciparum Indochina, OD700, 2 h (AID 1155);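 further: lysis reports solute entry through the parasite surface anion channel PSAC; channel blockers reduce lysis of infected cells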; details: P. falciparum Indochina infected erythrocytes, osmotic lysis OD700; higher = more signal, called active from +8 up or from −8 down
# [15] = osmotic lysis modulators in infected erythrocytes, primary screen, PSAC antagonist project, cell-based, P. falciparum Indochina, OD700, 3 h (AID 1156); details: higher = more signal, called active from +8 up or from −8 down
# [16] = PSAC antagonists in infected red cells, primary screen, cell-based, P. falciparum Indochina, OD700, 18 h (AID 1157); details: P. falciparum Indochina infected erythrocytes, osmotic lysis OD700, 18 h; higher = more signal, called active from +8 up or from −8 down
# [17] = modulators of S6 phosphorylation in cells, primary screen, cell-based, A549, cytoblot, luminescence, serum-stimulated (AID 1158); details: A549 phospho-S6 cytoblot, 5 h, higher = more signal;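 further: serum-stimulated A549 lung adenocarcinoma cells; signal is phosphorylated S6 detected by cytoblot immunostaining with HRP secondary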
# [18] = target: NADPH oxidase 2 (Homo sapiens) (UniProt P04839); assay: NOX2-dependent H2O2 signal modulators, primary screen, NOX inhibitor project, cell-based, HEK293-NOX2, PMA-stimulated, Amplex Red fluorescence (AID 1159); details: 45 min, higher = more signal, called active from +8 up or from −8 down; further: test concentration not given here
# [19] = target: NADPH oxidase 4 (Homo sapiens) (UniProt Q9NPH5); assay: NOX4-dependent H2O2 signal modulators, primary screen, NOX inhibitor project, cell-based, HEK293-NOX4, tetracycline-induced, Amplex Red fluorescence (AID 1160); details: 45 min, higher = more signal, called active from +8 up or from −8 down
# [20] = target: NADPH oxidase 5 (Homo sapiens) (UniProt Q96PH1); assay: NOX5-dependent H2O2 signal modulators, primary screen, NOX inhibitor project, cell-based, HEK293-NOX5, Amplex Red fluorescence (AID 1161); details: HEK293-NOX5, ionomycin, 45 min, higher = more signal
# NADPH oxidase 5 (Homo sapiens), sequence (Q96PH1 whole entry, looked up): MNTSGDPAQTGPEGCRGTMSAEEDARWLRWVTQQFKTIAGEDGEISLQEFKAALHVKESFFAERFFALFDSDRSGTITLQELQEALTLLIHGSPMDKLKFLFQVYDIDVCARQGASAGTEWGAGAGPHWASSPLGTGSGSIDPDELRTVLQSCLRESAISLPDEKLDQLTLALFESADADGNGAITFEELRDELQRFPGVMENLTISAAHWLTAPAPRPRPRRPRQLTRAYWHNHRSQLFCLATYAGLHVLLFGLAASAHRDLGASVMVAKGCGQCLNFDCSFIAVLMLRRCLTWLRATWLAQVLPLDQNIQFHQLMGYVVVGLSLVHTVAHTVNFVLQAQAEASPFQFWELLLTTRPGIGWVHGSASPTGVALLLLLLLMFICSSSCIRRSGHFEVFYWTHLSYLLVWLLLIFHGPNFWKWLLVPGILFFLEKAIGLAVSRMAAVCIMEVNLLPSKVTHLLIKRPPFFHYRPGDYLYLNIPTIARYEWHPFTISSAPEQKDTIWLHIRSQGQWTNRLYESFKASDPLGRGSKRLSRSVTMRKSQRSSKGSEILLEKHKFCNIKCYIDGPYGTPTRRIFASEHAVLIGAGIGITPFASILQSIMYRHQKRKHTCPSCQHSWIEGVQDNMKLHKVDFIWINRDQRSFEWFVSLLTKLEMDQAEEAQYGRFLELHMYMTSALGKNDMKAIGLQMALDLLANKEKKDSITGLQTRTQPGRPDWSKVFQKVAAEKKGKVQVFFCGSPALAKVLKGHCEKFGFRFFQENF
# NADPH oxidase 2 (Homo sapiens), sequence (P04839 whole entry, looked up): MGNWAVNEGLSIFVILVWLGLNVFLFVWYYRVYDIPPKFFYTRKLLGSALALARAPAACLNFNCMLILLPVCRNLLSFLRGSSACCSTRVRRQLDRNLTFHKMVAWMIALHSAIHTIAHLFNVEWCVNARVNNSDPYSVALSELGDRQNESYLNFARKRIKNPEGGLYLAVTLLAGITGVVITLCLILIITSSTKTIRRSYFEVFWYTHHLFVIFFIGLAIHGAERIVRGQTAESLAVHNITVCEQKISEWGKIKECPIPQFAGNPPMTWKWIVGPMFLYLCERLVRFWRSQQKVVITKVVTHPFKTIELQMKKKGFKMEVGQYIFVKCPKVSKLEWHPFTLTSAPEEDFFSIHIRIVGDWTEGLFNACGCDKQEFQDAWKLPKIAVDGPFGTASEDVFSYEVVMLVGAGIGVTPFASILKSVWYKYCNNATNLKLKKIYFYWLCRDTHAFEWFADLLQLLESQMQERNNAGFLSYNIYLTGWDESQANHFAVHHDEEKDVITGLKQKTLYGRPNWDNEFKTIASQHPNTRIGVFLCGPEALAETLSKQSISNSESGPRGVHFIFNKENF
# Streptavidin (Streptomyces avidinii), sequence (P22629 whole entry, looked up): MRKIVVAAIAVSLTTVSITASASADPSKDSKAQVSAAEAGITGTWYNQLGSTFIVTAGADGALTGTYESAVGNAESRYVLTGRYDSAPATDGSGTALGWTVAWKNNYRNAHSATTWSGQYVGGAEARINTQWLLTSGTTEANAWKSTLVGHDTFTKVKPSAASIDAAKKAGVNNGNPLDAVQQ
# NADPH oxidase 4 (Homo sapiens), sequence (Q9NPH5 whole entry, looked up): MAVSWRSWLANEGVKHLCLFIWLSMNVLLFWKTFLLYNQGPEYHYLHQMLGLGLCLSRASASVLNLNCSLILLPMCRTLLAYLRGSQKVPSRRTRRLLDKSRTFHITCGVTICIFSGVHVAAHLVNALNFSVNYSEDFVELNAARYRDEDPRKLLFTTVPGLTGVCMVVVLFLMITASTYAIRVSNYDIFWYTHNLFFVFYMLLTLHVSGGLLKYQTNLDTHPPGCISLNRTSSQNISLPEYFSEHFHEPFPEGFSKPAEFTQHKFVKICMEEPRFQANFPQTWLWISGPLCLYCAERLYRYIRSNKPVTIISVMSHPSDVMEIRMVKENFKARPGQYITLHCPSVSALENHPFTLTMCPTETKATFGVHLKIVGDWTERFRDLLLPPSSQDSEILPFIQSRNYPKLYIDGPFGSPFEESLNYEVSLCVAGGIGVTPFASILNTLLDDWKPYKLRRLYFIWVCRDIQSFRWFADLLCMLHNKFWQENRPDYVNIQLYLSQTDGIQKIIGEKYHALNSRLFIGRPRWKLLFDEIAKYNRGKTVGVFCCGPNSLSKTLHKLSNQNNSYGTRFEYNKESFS
# Torsin-1A (Homo sapiens), sequence (O14656 whole entry, looked up): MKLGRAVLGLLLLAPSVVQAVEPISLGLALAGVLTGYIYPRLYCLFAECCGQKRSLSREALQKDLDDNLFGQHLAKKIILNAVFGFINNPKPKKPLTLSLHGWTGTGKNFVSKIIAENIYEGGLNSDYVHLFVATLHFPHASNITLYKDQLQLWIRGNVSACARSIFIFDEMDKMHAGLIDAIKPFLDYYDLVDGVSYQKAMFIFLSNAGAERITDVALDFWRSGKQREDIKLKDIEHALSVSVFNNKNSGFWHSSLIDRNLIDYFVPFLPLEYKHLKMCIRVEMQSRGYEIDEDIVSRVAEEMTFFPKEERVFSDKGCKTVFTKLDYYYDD
Compound,composite z-score [1],z-score [2],z-score [3],z-score [4],z-score [5],composite z-score [6],composite z-score [7],composite z-score (Torsin-1A (Homo sapiens) [8]),composite z-score (Torsin-1A (Homo sapiens) [9]),composite z-score [10],z-score [11],composite z-score [12],z-score [13],z-score [14],z-score [15],z-score [16],z-score [17],z-score [18],z-score [19],z-score [20]
CC(C)(C)OC(=O)CC[C@]1(C(N)=O)N=C(c2ccc(OCCCO)cc2)O[C@H]1c1ccccc1,0.836,-0.408 (inactive),0.304 (inactive),-0.585 (inactive),-0.121 (inactive),0.679,0.4,-0.037,0.941,-0.332,-0.179 (inactive),0.762,6.16 (inactive),-0.927 (inactive),-0.524 (inactive),-0.367 (inactive),0.0312,0.266 (inactive),-1.12 (inactive),0.814
COc1cc(CO)cc(I)c1O[C@H]1C=C(C(=O)NCCO)C[C@@H](NC[C@@H]2CCCO2)[C@@H]1O,-0.11,0.102 (inactive),-0.69 (inactive),1.77 (inactive),-0.809 (inactive),-0.442,-0.135,0.761,0.127,1.07,2.35 (inactive),-0.0075,3.81 (inactive),0.585 (inactive),1.4 (inactive),0.303 (inactive),0.687,-0.144 (inactive),0.492 (inactive),-0.0544
O=C(CS)NCCCCCNC(=O)[C@H]1C[C@H]2C(=O)NCC(=O)N2[C@H]1c1cccc(OCCO)c1,-0.341,-0.466 (inactive),-0.218 (inactive),-1.48 (inactive),0.0277 (inactive),-1.05,-0.217,-0.181,-0.0418,0.27,1.43 (inactive),-0.142,0.0198 (inactive),-0.851 (inactive),-4 (inactive),-2.1 (inactive),-0.61,0.448 (inactive),1.08 (inactive),0.664
C=CC[C@]1(C(=O)NCc2ccccc2)N=C(c2ccc(OCCCO)cc2)O[C@H]1c1ccccc1CN=[N+]=[N-],0.625,-3.52 (inactive),-0.728 (inactive),0.857 (inactive),-0.116 (inactive),0.866,0.682,-0.221,0.631,-0.251,-1.21 (inactive),0.0556,19.7 (active),2.93 (inactive),3.16 (inactive),0.986 (inactive),-0.387,-0.302 (inactive),0.617 (inactive),-0.656
[N-]=[N+]=Nc1ccccc1C[C@]1(C(=O)NCc2ccccc2)N=C(c2ccc(OCCCO)cc2)O[C@H]1c1ccccc1N=[N+]=[N-],0.933,-4.05 (inactive),0.0249 (inactive),1.77 (inactive),-0.741 (inactive),1.73,-0.156,0.109,0.286,-0.4,-0.107 (inactive),-0.353,28.1 (active),28.7 (active),2.76 (inactive),5.76 (inactive),0.096,-1.87 (inactive),0.483 (inactive),-0.32
[N-]=[N+]=NCc1ccccc1[C@@H]1OC(c2ccc(OCCCO)cc2)=N[C@]1(CCS(=O)(=O)c1ccccc1)C(=O)N1CCCCC1,0.571,-2.09 (inactive),0.406 (inactive),5.06 (inactive),0.243 (inactive),1.19,0.531,0.292,0.447,-0.0529,0.323 (inactive),0.522,22.8 (active),7.3 (inactive),1.59 (inactive),1.06 (inactive),0.34,0.196 (inactive),1.19 (inactive),2
COCCOC(=O)N1C(=O)[C@@]2(c3cc(C#CCCO)ccc31)[C@H](c1ccc(OCCO)cc1)N1[C@H](c3ccccc3)[C@H](c3ccccc3)OC(=O)[C@H]1[C@@H]2C(N)=O,0.711,-1.47 (inactive),0.502 (inactive),0.209 (inactive),1.71 (inactive),0.266,0.364,0.271,0.569,0.811,0.391 (inactive),0.0329,12.1 (active),2.16 (inactive),0.136 (inactive),0.932 (inactive),-0.296,1.93 (inactive),-0.511 (inactive),0.419
COCCCNC(=O)[C@@]1(Cc2ccccc2)N=C(c2ccc(OCCCO)cc2)O[C@H]1c1ccccc1CN=[N+]=[N-],0.419,-3.17 (inactive),1.55 (inactive),0.447 (inactive),-0.929 (inactive),0.716,0.389,0.544,0.37,-0.0164,0.576 (inactive),0.272,14.3 (active),1.83 (inactive),1.75 (inactive),0.94 (inactive),-0.443,-4.56 (inactive),-0.271 (inactive),-0.67
[N-]=[N+]=Nc1ccccc1C[C@@]1(C(=O)N2CCCCC2)N=C(c2ccc(OCCCO)cc2)O[C@@H]1c1ccccc1N=[N+]=[N-],0.648,-5.13 (inactive),0.989 (inactive),0.801 (inactive),-0.929 (inactive),1.33,0.404,0.46,0.585,0.248,0.0693 (inactive),0.926,31.8 (active),29.5 (active),2.52 (inactive),3.95 (inactive),0.0562,0.0863 (inactive),-0.141 (inactive),-0.801
